This note sets out measurements from PubChem BioAssay (NCATS).

The nature of assay [1]: Viability qHTS for spleen associated tyrosine kinase inhibitor (SYKi) naive MV4-11 cells (AID 1963823). Further: nearly all actives have a fitted effect of over 40% in size. Put shortly: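 qHTS, SYK inhibitor-naive MV4-11; 500 cells/well; 72 hr compound exposure, 37 C; CellTiter-Glo added, 10 min RT; luminescence read.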
In general terms: Quantitative high-throughput screening tests each substance at several concentrations.

Assay [2] is described as follows: Viability qHTS for spleen associated tyrosine kinase inhibitor (SYKi) drug resistant MV4-11 cells (AID 1963824). Further: nearly all actives have a fitted effect of over 35% in size. Put shortly: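 SYK inhibitor-resistant MV4-11 AML cells, 500 per well, added to predispensed compounds and incubated 72 hr at 37 C, 5% CO2. Viability measured by CellTiter-Glo luminescence after 10 min at room temperature.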

Structures are written as SMILES. Several values for one entry are separate records, joined by “and”; a condition that tells them apart may be missing. Equal values may be shown once. Records with an inconclusive call do not appear. A number with no mark means an inactive call. Activity calls are given as the source filed them. The call rests on the fitted dose curve; in most records, active means well fitted cell-killing curve with a large enough effect; inconclusive means small, poorly fitted or top-dose-only effect, or effect the other way; inactive means no such curve, though single readings can be large or run the other way.
Potency means the concentration at half of the fitted maximal effect.

`CC(C)c1cc2c(c(O)c1O)[C@@]13CCCC(C)(C)C1[C@@H](O)[C@@H]2OC3=O` (some centres not stated): the Potency is 4530 nM (active) in assay [1] and 10.1 µM (active) in assay [2].
In the same order, the values of `COc1cc(OC)cc(N2CCN(C(=O)Nc3nc4cc(F)ccc4nc3OC)CC2)c1` are 934 nM (active) and 1.05 µM (active).
With `COC1CC(=O)C23C(=O)NC(Cc4c[nH]c5ccccc45)C2C(C)C2(C)OC2C3/C=C/CC(C)CC1O` (configuration not stated), the Potency in assay [1] is 3990 nM (active); in assay [2] it was 4.47 µM (active).
For the molecule `C=C(C(=O)OC)C1C(O)CC2(C)C(=O)CCC(O)(CO)C2C1O` (configuration not stated), the Potency result in assay [1] and in assay [2] was “inactive” each time.
For `C/C(=C/CCC(CO)C1CCC2(C)C3CCC4C(C)(C)C(OC5OC(CO)C(O)C(O)C5O)CC(O)C45CC35CCC12C)COC1OC(CO)C(O)C(O)C1O` (configuration not stated), the Potency result in assay [1] and in assay [2] was “inactive” each time.
As for `C=C[C@]1(C)C=C2CCC3C(C)(CCC[C@@]3(C)C(=O)O)C2CC1` (some centres not stated), the Potency entry in assay [1] and in assay [2] was “inactive” each time.
For `CC(C)(C)c1ccc(S(=O)(=O)NCc2ccc(C(=O)Nc3cccnc3)cc2)cc1`, the figures for the Potency in assay [1] and in assay [2] were 231 nM (active) and 0.231 µM (active), respectively.
`COc1cc(C2Oc3c(OC)cc(/C=C/C(=O)OC[C@H]4O[C@@H](OC(C)(C)C(=O)O)[C@H](O)[C@@H](O)[C@@H]4O)cc3C2CO)ccc1O` (some centres not stated): the Potency result in assay [1] and in assay [2] was “inactive” throughout.
For the molecule `COc1cc2c(cc1O)CC[C@@H]1[C@@H]2CC[C@]2(C)[C@@H](O)CC[C@@H]12`, the results for the Potency in assay [1] and in assay [2] were 833 nM (active) and 0.934 µM (active), respectively.
Taken in the same sequence, the figures for `CC1COC2(OC3CC4C5CC(O[C@@H]6O[C@H](C)[C@@H](O[C@@H]7O[C@@H](C)[C@H](O)[C@@H](O)[C@H]7O)[C@H](O)[C@H]6O)C6CC(O)CCC6(C)C5CCC4(C)C3C2C)C(O)C1` (some centres not stated) were “inactive” and “inactive”.
Taken in the same sequence, the figures for `Oc1ccc(Nc2nc(-c3ccc(Cl)cc3)cs2)cc1` were 5800 nM (active) and 2.06 µM (active).
As to `C[C@@H]1O[C@@H](O[C@H]2[C@H](OC(=O)[C@]34CCC(C)(C)C[C@H]3C3=CCC5[C@@]6(C)C[C@H](O)[C@H](O[C@@H]7O[C@H](CO)[C@@H](O)[C@H](O)[C@H]7O)[C@@](C)(CO)C6[C@H](O)C[C@@]5(C)[C@]3(C)CC4)OC[C@H](O)[C@@H]2O)[C@H](O)[C@H](O)[C@H]1O[C@@H]1OC[C@@H](O)[C@H](O[C@@H]2OC[C@](O)(CO)[C@H]2O)[C@H]1O` (some centres not stated), the viability (% of control) in assay [1] was 85.2% [at 9.25 µM]. Moreover, the viability, % of control in assay [2] is 102% [at 9.25 µM].
`CCOC(=O)C1=C(N)Oc2ccc(Cl)cc2C1C(C#N)C(=O)OCC` (configuration not stated): the Potency entry in assay [1] and in assay [2] was “inactive” in each case.
On to `CCOc1nc2cccc(C(=O)OCc3oc(=O)oc3C)c2n1Cc1ccc(-c2ccccc2-c2noc(O)n2)cc1`, for which the Potency result in assay [1] and in assay [2] was “inactive” throughout.
As for `COc1ccc(C(=O)N(CCC(C)C)Cc2nc(C)c(C)n2Cc2ccccc2C)c(OC)c1`, the Potency is 20600 nM (active) in assay [1] and 20.6 µM (active) in assay [2].
In the same order, the values of `CCCCc1nc(Cl)c(CO)n1Cc1ccc(-c2ccccc2-c2nnn[nH]2)cc1` are “inactive” and “inactive”.
In the same order, the values of `C[C@]1(CO)CCC[C@]2(C)C3=C(CCC12)COC3` (some centres not stated) are “inactive” and “inactive”.
Taken in the same sequence, the figures for `CC[C@]1(O)CC2CN(CCc3c([nH]c4ccccc34)[C@@](C(=O)OC)(c3cc4c(cc3OC)N(C=O)[C@H]3[C@@](O)(C(=O)OC)[C@H](OC(C)=O)[C@]5(CC)C=CCN6CC[C@]43[C@@H]65)C2)C1` (some centres not stated) were 80.5 nM (active) and 0.0508 µM (active).
In the case of `COc1cc(C2Oc3c(O)cc(CCCO)cc3C2CO)ccc1O[C@H]1O[C@H](C)[C@@H](O)[C@H](O)[C@@H]1O` (some centres not stated), the Potency entry in assay [1] and in assay [2] was “inactive” throughout.
Consider `Cc1cc(Nc2nn(-c3ccccc3)c(=O)c3ccccc23)n[nH]1`, for which the values for the Potency in assay [1] and in assay [2] were 146 nM (active) and 0.461 µM (active), respectively.
For `C/C=C(\C)C(=O)O[C@H]1[C@H](O)[C@]2(COC(C)=O)[C@H](O)C[C@]3(C)C(=CCC4[C@@]5(C)CC[C@H](O[C@@H]6O[C@H](C(=O)O)[C@@H](O[C@@H]7O[C@H](CO)[C@@H](O)[C@H](O)[C@H]7O)[C@H](O)[C@H]6O[C@@H]6O[C@H](CO)[C@@H](O)[C@H](O)[C@H]6O)[C@](C)(CO)C5CC[C@]43C)[C@@H]2CC1(C)C` (some centres not stated), the viability (% of control) in assay [1] is 88% [at 9.25 µM]. Further, the viability, % of control in assay [2] is 97.8% [at 9.25 µM].
On to `Cc1c(-c2ccnc(Nc3cc(Br)cc(C(F)(F)F)c3)n2)sc(=O)n1C`, for which the Potency result in assay [1] and in assay [2] was “inactive” each time.
`COc1cc(SC)ccc1C(=O)N1CCC(Cc2ccccc2)CC1`: the Potency is 23100 nM (active) in assay [1]; 16.6 µM (active) and 20.6 µM (active) in assay [2].
With `CCCCCOc1ccc(-c2cc(-c3ccc(C(=O)N[C@H]4C[C@@H](O)[C@@H](O)NC(=O)C5[C@@H](O)[C@@H](C)CN5C(=O)C([C@H](O)CC(N)=O)NC(=O)C([C@H](O)[C@@H](O)c5ccc(O)c(OS(=O)(=O)O)c5)NC(=O)C5C[C@@H](O)CN5C(=O)C([C@@H](C)O)NC4=O)cc3)no2)cc1` (some centres not stated), the Potency result in assay [1] and in assay [2] was “inactive” in each case.
Turning to `COc1cc(/C=C/CO)cc(OC)c1O[C@@H]1O[C@H](CO[C@@H]2O[C@H](CO)[C@@H](O)[C@H](O)[C@H]2O)[C@@H](O)[C@H](O)[C@H]1O`, the Potency result in assay [1] and in assay [2] was “inactive” each time.
For `CC(C)(Cc1ccccc1)NCC(O)c1ccc(O)c(NS(C)(=O)=O)c1` (configuration not stated), the Potency result in assay [1] and in assay [2] was “inactive” in each case.
Take `CC1=CC(=O)CC2C1(O)CCC(C)C21CC(c2ccoc2)OC1=O` (configuration not stated): the Potency entry in assay [1] and in assay [2] was “inactive” throughout.
Regarding `C[C@]1(OC(=O)/C=C/c2ccccc2)C[C@@H](O)[C@]2(O)C=CO[C@@H](O[C@@H]3O[C@H](CO)[C@@H](O)[C@H](O)[C@H]3O)[C@@H]21`, the Potency result in assay [1] and in assay [2] was “inactive” each time.
Take `OC[C@H]1O[C@@H](O[C@H]2[C@H](OCCc3ccccc3)O[C@H](CO)[C@@H](O)[C@@H]2O)[C@H](O)[C@@H](O)[C@@H]1O`: the Potency result in assay [1] and in assay [2] was “inactive” in each case.
As to `O=C(c1c2ccccc2cc2ccccc12)N1CCC(N2CCC[C@@H](C(=O)N3CCOCC3)C2)CC1`, the Potency result in assay [1] was “inactive”. Also, the Potency in assay [2] is 16.4 µM (active).
Taken in the same sequence, the figures for `C/C=C1/[C@H](O[C@@H]2O[C@H](CO)[C@@H](O)[C@H](O)[C@H]2O)OC=C(C(=O)OC)[C@H]1CC(=O)O[C@@H]1O[C@H](CO)[C@@H](O)[C@H](O)[C@H]1O` were “inactive” and “inactive”.
Taken in the same sequence, the figures for `CC1(C)SC2C(NC(=O)[C@H](C(=O)O)c3ccsc3)C(=O)N2C1C(=O)O` (some centres not stated) were “inactive” and “inactive”.
In the same order, the values of `CCOc1cn(-c2ccc(F)cc2C)nc1C(=O)Nc1ccc(Oc2ccnc3cc(OC)c(OC)cc23)c(F)c1` are 259 nM (active) and 0.651 µM (active).
For `Cc1nc(CNc2ncnc3ccc(-c4ccc5c(c4)OCO5)cc23)cs1`, the Potency was 14600 nM (active) in assay [1] and 23.1 µM (active) in assay [2].
Taken in the same sequence, the figures for `CC1CC(O)C2(OC1=O)OC1C(O)C3C4CCC5CC(OC6OC(CO)C(O)C(O)C6OC6OC(C)C(O)C(O)C6O)CCC5(C)C4CCC3(C)C1C2C` (configuration not stated) were “inactive” and “inactive”.
In the same order, the values of `COc1cc(/C=C/C(=O)O[C@H]2[C@H](O)[C@@H](CO)O[C@@]2(CO)O[C@H]2O[C@H](CO)[C@@H](O)[C@H](O)[C@H]2O)ccc1O` are “inactive” and “inactive”.
In the same order, the values of `O=C(O)c1ccc(S(=O)(=O)N(Cc2ccc(OC(F)(F)F)cc2)c2ncc(C(F)(F)F)cc2Cl)cc1` are 20600 nM (active) and 23.1 µM (active).
As for `OC1(CN2CCC(COc3noc4cccc(O[C@@H]5CCOC5)c34)CC2)CCOCC1`, the Potency result in assay [1] and in assay [2] was “inactive” in each case.
Take `CC1CCC2C(C(=O)O)=CC3C(O)C(C)(C)CC123` (configuration not stated): the Potency entry in assay [1] and in assay [2] was “inactive” in each case.
For the molecule `COc1c(C)c(OCC(O)C(C)(C)O)cc2c1COC2=O` (configuration not stated), the Potency entry in assay [1] and in assay [2] was “inactive” throughout.
As for `CC(C)[C@@](C)(O)[C@@H]1CN(c2nc(-c3[nH]nc4ncccc34)c(F)cc2Cl)CCN1`, the Potency in assay [1] was 366 nM (active); in assay [2], 0.731 µM (active).
In the case of `COC(=O)C[C@H]1C(C)(C)[C@H](OC(=O)C(C)C)[C@@]2(O)C(=O)[C@]1(C)C1CC[C@]3(C)C(CC(=O)O[C@H]3c3ccoc3)[C@]13O[C@@H]32` (some centres not stated), the Potency entry in assay [1] and in assay [2] was “inactive” in each case.
`COC(=O)CC(C)(O)CC(=O)OCc1ccc(O[C@@H]2O[C@H](CO)[C@@H](O)[C@H](O)[C@H]2O)cc1` (some centres not stated): the Potency entry in assay [1] and in assay [2] was “inactive” each time.
In the case of `COc1ccnc2[nH]cc(C(=O)C(=O)N3CCN(C(=O)c4ccccc4)CC3C)c12` (configuration not stated), the Potency entry in assay [1] and in assay [2] was “inactive” in each case.
Take `COCC(c1ccc(C(F)(F)F)cc1)N1CCN(C2(C)CCN(C(=O)c3c(C)ncnc3C)CC2)CC1C` (configuration not stated): the Potency result in assay [1] and in assay [2] was “inactive” each time.
Turning to `Cc1cc(-c2ccc(/C=C3\SC(=Nc4ccc(Cl)c(C(=O)O)c4)NC3=O)o2)c([N+](=O)[O-])cc1C`, the Potency entry in assay [1] and in assay [2] was “inactive” throughout.
